# Measured values reported in PubChem BioAssay AID720533 (National Center for Advancing Translational Sciences (NCATS), 2013).
# “And” between values parts separate entries of the source, which are not always exact repeats. Identical values can stand only once. About 750 (4.2%) of roughly 18,000 compounds were called active. Inconclusive results (about 13%) are left out. The call rests on the fitted dose curve; tested in HEK293 cells. The sample as a whole holds a higher share of actives than the screen did.
# Experiment: qHTS for Inhibitors of binding or entry into cells for Lassa Virus
# Conditions: Lassa virus pseudotyped entry inhibition, cell-based qHTS; series mostly up to 49.2 µM; activity change, negative = inhibition: at the top concentration
# On the % scale 0 is the no-effect control and ±100 the full control effect; potency means the concentration at half of the fitted maximal effect.
Compound,"activity change, negative = inhibition",Potency
Cc1c2ccc(N(C)c3ccnc(Nc4cccc(S(N)(=O)=O)c4)n3)cc2nn1C,-0.986% (inactive),–
CN1CCCC1CCO[C@@](C)(c1ccccc1)c1ccc(Cl)cc1 (some centres not stated),–,12.6 µM (active)
CO[C@H]1[C@@H](O)[C@H](N)[C@@H](O[C@H]2O[C@H]([C@H](C)N)CC[C@H]2N)[C@H](O)[C@@H]1N(C)C(=O)CN,-19.4% (inactive),–
COC(C)C(C(=O)OCC1=CCN2CC[C@H](O)[C@@H]12)C(C)C (some centres not stated),-11.7% (inactive),–
O=Cc1c(Cl)cccc1Cl,-7.53% (inactive),–
COC1CC(OC2CC[C@@]3(C=O)C4CC[C@]5(C)C(C6=CC(=O)OC6)CC[C@@]5(O)C4CC[C@]3(O)C2)OC(C)C1O (some centres not stated),–,0.282 µM (active)
CC(C)c1cnc(NC(=O)Cc2ccccc2)s1,19.7% (inactive),–
CCCCC/C=C\C[C@H](O)/C=C/C=C/C=C/[C@@H](O)CCCC(=O)O,6.82% (inactive),–
COC1=C[C@H](C(=O)NCCNC(C)=O)[C@H](C)[C@@H](c2ccccc2)CC1=O,-0.439% [at 8.59 µM] (inactive),–
CCCCCCCCCCCC(=O)O[C@H](CC(=O)O)C[N+](C)(C)C,-5.17% (inactive),–
C[C@H]1Cc2c(COc3ccccc3)nc3c(c2CO1)CN(C(=O)Nc1cccc(C#N)c1)CC3,-15.7% [at 8.59 µM] (inactive) and -11.7% [at 8.59 µM] (inactive),–
CC1=C[C@H]2c3ccccc3C[C@H]2CO[C@]12C(=O)N(Cc1ccc(Br)cc1)c1ccccc12,16.7% [at 8.59 µM] (inactive),–
CCCCCCCC1=Cc2ccc(F)cc2C(C(C(=O)OC)C(=O)OC)N1C(=O)OC (configuration not stated),inactive,–
CCCCC/C=C\C/C=C\CCCCCCCCCC(=O)NCC(=O)O,2.05% (inactive),–
CC(=O)OCC(=O)[C@@]1(O)CCC2C3CCC4=CC(=O)CC[C@]4(C)C3C(=O)C[C@]21C (some centres not stated),-0.0255% (inactive),–
C=CC1=C2C=C(C3CC3)N(CC(C)C)C=C2C(=O)C(C)(OC(=O)c2ccco2)C1=O (configuration not stated),-4.02% [at 8.59 µM] (inactive),–
CC(C)[C@@H](OCc1ccccc1)[C@H](C)C=NOC[C@@H](C)[C@H](OCc1ccccc1)C(C)C,8.86% [at 8.59 µM] (inactive),–
O=C1OCCN1C(=O)[C@H]1[C@H](c2ccc(F)cc2)C(c2ccccc2)=NN1c1ccc(Br)cc1,-12.8% (inactive),–
CC(C)c1ccc2c(c1)c(SC(C)(C)C)c(CC(C)(C)C(=O)O)n2Cc1ccc(Cl)cc1,–,25.1 µM (active)
COC12CC[C@@]3(C[C@@H]1C(C)(O)C(C)(C)C)[C@H]1Cc4ccc(O)c5c4[C@@]3(CCN1CC1CC1)[C@H]2O5 (some centres not stated),–,28.2 µM (active)
Cc1ccc(-c2ccc(CN3C(C(C)C)C(=O)N(Cc4cn(CCC5OCCCO5)nn4)CCS3(=O)=O)cc2)cc1 (configuration not stated),-14.3% (inactive),–
O=C(/C=C/c1ccccc1)c1ccccc1O,4.23% (inactive),–
